Assay results published in the supplement of paper PMC7411054.
Where a name gives a salt, the structure may show the parent alone.

Columns and labels:
Assay in all cases: lowest phenotypically active concentration; higher = less potent
Conditions in all cases: treatment time: 24 h
A549-CANX-COX4 = test system: A549-CANX-COX4
Method in brief: (§1)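 The reporter lines, fifteen in total and built by gene editing in A549, HepG2 and WPMY1 cells, used BFP for segmentation alongside GFP and RFP/FusionRed markers. Each was treated at 0.3, 1, 3 or 9 µM for 24 h in four wells and then imaged live, with live-cell features normalised to solvent control wells. Deviation meant ≥3 of 4 wells beyond the 95th percentile of control Euclidean distances; reproducibility meant a median replicate Pearson correlation above the 95th percentile of non-replicates. Only conditions meeting both were scored as phenotypically active.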

A549-TP53BP1-CLTA = test system: A549-TP53BP1-CLTA
Method in brief: as §1

HepG2-CANX-COX4 = test system: HepG2-CANX-COX4
Method in brief: as §1

HepG2-GM130-SQSTM1 = test system: HepG2-GM130-SQSTM1
Method in brief: as §1

HepG2-TP53BP1-CLTA = test system: HepG2-TP53BP1-CLTA
Method in brief: as §1

WPMY1-ACTB-RAB5A = test system: WPMY1-ACTB-RAB5A
Method in brief: as §1

WPMY1-CANX-COX4 = test system: WPMY1-CANX-COX4
Method in brief: as §1

WPMY1-TP53BP1-CLTA = test system: WPMY1-TP53BP1-CLTA
Method in brief: as §1

WPMY1-TUBA1B-RELA = test system: WPMY1-TUBA1B-RELA
Method in brief: as §1

HepG2-TUBA1B-RELA = test system: HepG2-TUBA1B-RELA
Method in brief: as §1

Row | SMILES | lowest phenotypically active concentration (A549-CANX-COX4) [µM] | lowest phenotypically active concentration (A549-TP53BP1-CLTA) [µM] | lowest phenotypically active concentration (HepG2-CANX-COX4) [µM] | lowest phenotypically active concentration (HepG2-GM130-SQSTM1) [µM] | lowest phenotypically active concentration (HepG2-TP53BP1-CLTA) [µM] | lowest phenotypically active concentration (WPMY1-ACTB-RAB5A) [µM] | lowest phenotypically active concentration (WPMY1-CANX-COX4) [µM] | lowest phenotypically active concentration (WPMY1-TP53BP1-CLTA) [µM] | lowest phenotypically active concentration (WPMY1-TUBA1B-RELA) [µM] | lowest phenotypically active concentration (HepG2-TUBA1B-RELA) [µM]
1 | O=S(=O)(c1cccc2c(O)nccc12)N1CCCNCC1 [HA 1100 hydrochloride] | 9 | 9 | ≤ 0.3 | 9 | 1 | 9 | 3 | 9 | 3 | 
2 | CC(C)c1cnn2c(NCc3ccccc3)cc(NCCCCCCN)nc12 [BS 181 dihydrochloride] | 9 | 9 |  |  |  |  | 9 | 9 | 9 | 
3 | CCCCOc1c(C(=O)c2c(F)cc(C)cc2F)cnc2[nH]ncc12 | ≤ 0.3 |  |  | 9 | 3 | ≤ 0.3 | ≤ 0.3 |  | 3 | ≤ 0.3
4 | O=C1/C(=C\c2ccncc2)CCC/C1=C\c1ccncc1 | 3 |  | 3 | 1 | 3 | 3 | 3 | 9 | 3 | 3
5 | CCn1c(=O)n([C@H]2CCCN(c3nccc(-c4cc5ccccc5o4)n3)C2)c2ccccc21 | 3 | 9 |  |  |  |  | 3 |  |  | 
6 | CC(C)(C)c1cc(C(=O)/C=C/c2ccc(C(=O)O)cc2)cc(C(C)(C)C)c1 | 9 |  | ≤ 0.3 | 9 | 9 | ≤ 0.3 | ≤ 0.3 | ≤ 0.3 | 3 | 
7 | Cc1cc2c(F)c(Oc3ncnn4cc(OC[C@@H](C)OC(=O)[C@H](C)N)c(C)c34)ccc2[nH]1 [brivanib-alaninate] | 9 | 9 | 3 | 9 | 3 | 3 | 3 | 3 | 3 | 9
8 | Cc1nnc(-c2ccc3occ(-c4ccc(S(C)=O)cc4)c3c2)o1 (stereo unspecified) | 9 | 9 | 9 | 9 |  | 9 | 9 | 9 |  | 3
9 | CC1(C)O[C@@H]2C[C@H]3[C@@H]4C[C@H](F)C5=CC(=O)C=C[C@]5(C)[C@@]4(F)[C@@H](O)C[C@]3(C)[C@]2(C(=O)CO)O1 [fluocinolone acetonide] | ≤ 0.3 | ≤ 0.3 |  |  |  | ≤ 0.3 |  |  |  | 
10 | CN(C)CC(=O)Nc1ccc2[nH]c(=O)c3ccccc3c2c1 [PJ 34 hydrochloride] | 9 |  | 9 | 9 | 9 | 9 | 3 |  | 9 | 9
11 | Cc1cc(F)c(Nc2ncnc3cc(OCc4ccccc4)ccc23)cc1O | 9 |  |  |  |  |  | 3 |  | 9 | 
12 | C/C(=N/NC(=N)N)c1ccc(NC(=O)Nc2ccc(/C(C)=N/NC(=N)N)cc2)cc1 | 9 |  | 9 | 3 | 9 | 3 | 3 |  |  | 3
13 | c1cc(-c2cc(C3CCNCC3)[nH]n2)ccn1 | 9 |  | 9 |  |  | 9 | 9 |  |  | 
14 | Nc1ncnc2[nH]nc(Nc3ccc(F)cc3)c12 | 9 |  |  | 9 | 9 | 9 | 9 | 9 | 9 | 9
15 | COc1cc2ncnc(Nc3cccc(Br)c3)c2cc1OC | 1 | ≤ 0.3 |  | 9 | 9 |  | 9 | 3 |  | 9
16 | O=c1cc(-c2ccccc2)oc2c(O)c(O)ccc12 [7,8-Dihydroxyflavone] | 9 |  | 9 | 9 |  | 9 | 9 |  | 9 | 
17 | CCCCc1oc2ccc(NS(C)(=O)=O)cc2c1C(=O)c1ccc(OCCCN(CCCC)CCCC)cc1 [dronedarone] | 9 |  |  | 9 | 9 | 9 | 9 | 9 | 9 | 3
18 | C=C1C(=O)O[C@@H]2C=C(C)CCC=C(C)CC[C@@H]12 [Costunolide] | 9 |  | 9 | 3 | 9 | 9 |  | 9 | 9 | 
19 | Nc1nccc(-c2ccc3noc(-c4ccc(Cl)cc4)c3c2)n1 [PIM-1 Inhibitor 2] | 9 | 9 |  |  | 9 | 9 | 9 | 9 | 9 | 
20 | COc1cc2c(cc1NS(=O)(=O)c1ccc(Br)cc1C)n(C)c(=O)n2C | 9 | 9 | 3 | 9 |  |  |  |  |  | 3
21 | C=C1CC[C@@H]2[C@](C)(CO)[C@H](O)CC[C@@]2(C)[C@@H]1C/C=C1/C(=O)OC[C@H]1O [Andrographolide] | 9 |  | 3 | 1 | 3 |  |  |  | 9 | 3
22 | COc1ccc(-c2cc(=O)c3c(O)cc(O)cc3o2)cc1O [Diosmetin] | 9 |  |  |  |  |  | 9 | 9 | 9 | 9
23 | CN(C)c1ccc(/C=C2\C(=O)Nc3ccccc32)cc1 | 9 | 3 |  | 9 | 9 | 9 | 3 | 9 |  | 9

Row | SMILES | lowest phenotypically active concentration (A549-CANX-COX4) [µM] | lowest phenotypically active concentration (A549-TP53BP1-CLTA) [µM] | lowest phenotypically active concentration (HepG2-CANX-COX4) [µM] | lowest phenotypically active concentration (HepG2-GM130-SQSTM1) [µM] | lowest phenotypically active concentration (HepG2-TP53BP1-CLTA) [µM] | lowest phenotypically active concentration (WPMY1-ACTB-RAB5A) [µM] | lowest phenotypically active concentration (WPMY1-CANX-COX4) [µM] | lowest phenotypically active concentration (WPMY1-TP53BP1-CLTA) [µM] | lowest phenotypically active concentration (WPMY1-TUBA1B-RELA) [µM] | lowest phenotypically active concentration (HepG2-TUBA1B-RELA) [µM]
24 | CN1CCc2cccc3c2[C@H]1Cc1ccc(O)c(O)c1-3 [r(-)-apomorphine] | 9 | 9 |  |  |  | 9 | 9 |  | 9 | 
25 | C[C@@H](Nc1ncnc2[nH]c(-c3ccc(O)cc3)cc12)c1ccccc1 [PKI 166 hydrochloride] | 3 | 3 | 9 |  | 9 | 9 | 3 | 3 | 9 | 9
26 | CNCCC(Oc1ccc(C(F)(F)F)cc1)c1ccccc1 (stereo unspecified) [fluoxetine] |  | 9 |  |  | 9 |  |  |  |  | 3
27 | Cn1cc(C2=C(c3ccc(Cl)cc3Cl)C(=O)NC2=O)c2ccccc21 |  | ≤ 0.3 |  | 1 | ≤ 0.3 |  | 1 | ≤ 0.3 |  | 
28 | COc1cc(N2CCC(N)CC2)ccc1Nc1ncc(Cl)c(-c2c[nH]c3ccccc23)n1 |  | 3 | 1 | 3 | 3 | 1 | 1 | ≤ 0.3 | 1 | 1
29 | Cc1ccc(NC(=O)c2cccc(N(C)C)c2)cc1NC(=O)c1ccc(O)cc1 |  | 3 |  |  |  | 9 |  |  |  | 
30 | O=C(O)C[C@H](O)C[C@H](O)/C=C/c1c(C2CC2)nc2ccccc2c1-c1ccc(F)cc1 [Pitavastatin calcium] |  | 9 | 1 | 1 | 1 | ≤ 0.3 | 1 | 1 | 1 | 1
31 | COc1ccc(CCNCc2ccc(OCc3ccc(Cl)nc3)c(OC)c2)cc1OC [SBE 13 hydrochloride] |  | 9 |  |  | 9 | 9 | 9 | 9 | 9 | 9
32 | Cc1noc(C)c1Cn1cc(C#N)c2cc(Oc3ccc(NC(=O)[C@@H]4CCCN4)cc3)ccc21 |  | 9 |  | 9 | 9 | 9 | 9 | 9 | 9 | 9
33 | NS(=O)(=O)c1nn2cc(-c3ccccc3)nc2s1 |  | 9 | 9 | 9 |  | 9 |  | 9 | 9 | 9
34 | Clc1ccccc1C(c1ccccc1)(c1ccccc1)n1ccnc1 [Clotrimazole] |  | 9 | 9 |  |  |  | 9 |  |  | 
35 | O=S(=O)(c1cccc2cnccc12)N1CCCNCC1 [fasudil] |  | 9 | 3 | 3 | 3 | 3 | 3 |  | 9 | 9
36 | COc1ccccc1OCCNCC(O)COc1cccc2[nH]c3ccccc3c12 (stereo unspecified) [Carvedilol] |  | 9 | 9 | 9 | 9 | 9 | 9 | 9 | 9 | 9
37 | Cc1noc(C)c1-c1ccc2c(c1)nc(CCc1ccc(OCCCN(C)C)cc1)n2CCN1CCOCC1 |  | 9 | 9 | 9 | 9 | 9 | 9 | 9 | 9 | 9
38 | COc1c(C=O)c(O)cc2c1C(=O)c1ccccc1C2=O [Damnacanthal] |  | 3 |  | 9 | 9 | 9 | 9 | 9 | 9 | 
39 | C[C@]1(O)C[C@@H](c2nc(-c3ccc4ccc(-c5ccccc5)nc4c3)c3c(N)nccn32)C1 [linsitinib] |  | 9 | 9 | 9 | 9 | 9 | 9 | 9 |  | 9
40 | Cc1cc(Nc2ccc(NC(=O)c3ccc(Nc4ccnc5ccccc45)cc3)cc2)nc(N)n1 |  | 9 |  | 1 | 3 | 3 |  | 3 | 3 | 3
41 | N#C/C(=C(/N)Sc1ccc(N)cc1)c1ccccc1C(F)(F)F |  | 1 | 3 | 9 | 3 |  |  | 9 |  | 9
42 | CN1[C@@H]2CC[C@H]1C[C@@H](OC(c1ccccc1)c1ccccc1)C2 [benztropine] |  | 9 | 9 |  | 9 |  | 9 |  | 9 | 9
43 | C[C@H]1Oc2cc(cnc2N)-c2c(nn(C)c2C#N)CN(C)C(=O)c2ccc(F)cc21 |  | 3 | 3 | 3 | 3 |  |  | 9 |  | ≤ 0.3
44 | CCCS(=O)(=O)Nc1ccc(F)c(C(=O)c2c[nH]c3ncc(Cl)cc23)c1F |  | 1 | 1 | ≤ 0.3 | 1 |  |  |  |  | 9
45 | CC(C)COCC(CN(Cc1ccccc1)c1ccccc1)N1CCCC1 (stereo unspecified) [bepridil] |  | 9 | 9 | 9 | 9 |  | 9 | 9 |  | 9
